FLuc counter: counter-screen for miR-21 project: firefly luciferase inhibitors or activators; P08659; purified FLuc, Km substrates, luminescence inhibition; Potency, µM (highest dose often 57.5 µM), inactives show top-dose activity change, negative = inhibition, most hits filed as inhibitors; actives 6.9% (n = 360,000); AID 588342;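 also: plate controls were vehicle for no effect and reference inhibitor for full effect; nearly all actives have a fitted effect of over 55% in size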
Target sequence (P08659 whole entry, looked up): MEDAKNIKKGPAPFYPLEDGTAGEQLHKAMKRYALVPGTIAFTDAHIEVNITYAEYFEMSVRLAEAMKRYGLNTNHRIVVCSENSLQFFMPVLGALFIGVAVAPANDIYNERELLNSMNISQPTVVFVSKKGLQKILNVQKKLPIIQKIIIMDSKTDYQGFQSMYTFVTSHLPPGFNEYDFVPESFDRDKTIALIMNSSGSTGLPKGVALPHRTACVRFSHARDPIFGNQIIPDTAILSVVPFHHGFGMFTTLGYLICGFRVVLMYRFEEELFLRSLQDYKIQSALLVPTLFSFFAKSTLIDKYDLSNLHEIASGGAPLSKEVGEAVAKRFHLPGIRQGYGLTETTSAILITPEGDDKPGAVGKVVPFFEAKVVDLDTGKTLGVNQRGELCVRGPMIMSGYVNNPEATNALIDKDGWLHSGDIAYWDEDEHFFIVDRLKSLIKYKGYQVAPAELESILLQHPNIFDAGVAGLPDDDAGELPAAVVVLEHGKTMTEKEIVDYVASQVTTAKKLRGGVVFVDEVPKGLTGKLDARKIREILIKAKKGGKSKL
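Purified P. pyralis luciferase (10nM final) with 10uM D-luciferin and 10uM ATP (Km levels) in 50mM Tris acetate pH 7.5, 10mM Mg acetate, 0.01% Tween-20, 0.05% BSA; qHTS 6-point titration, ~60 µM downward; luminescence read.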
SMN2 splice enh: increases expression of the SMN2 splice variant | HEK293 SMN2-luciferase splicing reporter, luminescence, 30-36 h | Potency, µM (series often up to 46.1 µM), without a hit: at the top dose activity change, positive = activation, actives largely listed as activators | actives 2.8% (n = 210,000) | AID 1458; also: % of control where 0% means no effect; nearly all actives have a fitted effect of over 55% in size
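HEK293 cells carry an SMN2 […]–luciferase reporter in which exon 7 inclusion puts luciferase in frame. Cells were plated 10-12 h before compound addition, then incubated 30-36 h at 37C. ONE-Glo luminescence was read; sodium butyrate at 4.5 mM final served as control.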
ELG1 DNA repair: blocks ELG1-dependent DNA repair in HEK293T cells | HEK293T ELG1-luciferase reporter, luminescence, 16 h; DNA damage induced by 5-fluorouridine | Potency, µM (titrated, usually from 46.1 µM), for the others: at the top dose activity change, negative = inhibition, usual class: inhibitors | actives 2.3% (n = 330,000) | AID 504467; also: % is scaled to controls: 0 for no effect and ±100 for the full control effect; nearly all actives have a fitted effect of over 55% in size
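DMSO vehicle served as the neutral condition. Each well held 2,000 cells given 5-fluorouridine plus compound; after 16 hr at 37 °C/5% CO2, ONE-Glo was added and luciferase measured 30 min later.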
ELG1 genotox: induces genotoxicity in HEK293T cells with luciferase-tagged ELG1; HEK293T ELG1-luciferase reporter, luminescence, 16 h; Potency, µM (series often up to 46 µM), for the others: at the top dose activity change, positive = activation, most hits filed as activators; actives 1.3% (n = 330,000); AID 504466; also: % of control where 0% means no effect; nearly all actives have a fitted effect of over 60% in size
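HEK293T cells expressing luciferase-tagged ELG1 were exposed to compound or DMSO vehicle for 16 hr at 37 °C and 5% CO2. Luciferase activity was then measured with ONE-Glo after 30 min at room temperature.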
Rab9 prom act: activators of Rab9 promoter | Huh7 Rab9 promoter-luciferase reporter, luminescence, 24 h | Potency, µM (doses to about 9.22 µM), without a hit: top-dose activation, negative = inhibition, usual class: activators | actives 2.8% (n = 320,000) | AID 485297; also: % of control where 0% means no effect; nearly all actives have a fitted effect of over 60% in size
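Cells were plated at 1500 per well in reduced-serum medium with 10% FBS and left 2 h. Compound in DMSO was then added for 24 h at 37 °C. Reporter signal was read by luminescence after 10 min with luciferase detection reagent.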
NPC1 promoter act: activates the NPC1 promoter. Huh7 NPC1 promoter luciferase reporter, 24 h. Potency, µM (titrated, usually from 9.22 µM), without a hit: at the highest dose activation, actives largely listed as activators. actives 2.4% (n = 320,000). AID 485313; also: % of control where 0% means no effect; nearly all actives have a fitted effect of over 60% in size
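Cells: Huh7 expressing luciferase under the NPC1 promoter, 1500/well. Seeded 2 h, compound added, incubated 24 h at 37 °C. Luciferase reagent, 10 min ambient, then luminescence.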
The depositor's hits bear a star; u = inconclusive; x = no result shown; [ ] = remark or other dose. Shown are actives, neighbours in structure and some others; about 9.2% of the full set was active somewhere. Calls follow the shape of the dose curve; as a rule, active = well fitted curve in the direction sought with a large enough effect; inconclusive = small, poorly fitted or top-dose-only effect, or another doubt; inactive = no such curve, though single readings can be large; an effect the other way counts as inactive or inconclusive. Potency is read from the fitted curve at half-maximal effect.

SMILES | FLuc counter | SMN2 splice enh | ELG1 DNA repair | ELG1 genotox | Rab9 prom act | NPC1 promoter act
C/C(=N\NC(=O)c1ccc(N/N=C(\C)c2ccc(O)cc2)cc1)c1ccc(O)cc1 | 4.78µM* | x | 8.2µM* | 0.2% | u | u
C=CC[C@@H](Cc1ccc(F)cc1)C(=O)OC[C@H]1CCCN1C(=O)[C@@H](CC=C)CC(=O)N[C@@H](CO)Cc1ccccc1 | x | x | -23.6% | -6.7% | x | x
FC(F)(F)Oc1ccc(Nc2nc3ccccc3o2)cc1 | 8.49µM* | u | u | u | u | 2.51µM*
Oc1ccccc1C(Nc1nccs1)c1ccc2cccnc2c1O (stereo not given) | 0.5% | x | 3.66µM* | 7.1% | -40.6% | -31.5%
COc1ccccc1Nc1nnc(SCC(=O)NC2CCCC2)s1 | -16.6% | x | 2.9% | -3.4% | -5.3% | -0.6%
NNC(=O)c1oc2nc(-c3ccc(Cl)cc3)cc(-c3ccccc3)c2c1N | -0.1% | x | 16.4µM* | -8.2% | 0.8% | -9.5%
Cc1ccc(NC(=O)c2sc3nc(C)cc(C)c3c2N)cc1 | 1.2µM* | x | u | u | 0.562µM* | 0.562µM*
CS(=O)(=O)Cc1ccc(C(=O)NC2CCSc3ccccc32)cc1 (stereo not given) | 1.8% | x | -5.9% | -1.1% | -1.7% | -7.8%
COc1ccc(-c2cc(C(=O)NCCCN3CCCC3=O)c3ccccc3n2)cc1 | 12µM* | x | u | -6.0% | -4.2% | -2.2%
COc1ccc(CCNC(=O)Cn2nnc(C(=O)Nc3ccc(Br)cc3)c2N)cc1OC | 9.53µM* | x | u | -3.0% | -6.7% | -1.2%
O=c1[nH]ncc(N/N=C\c2cccs2)c1Cl | -3.0% | u | u | 20.6µM* | -2.4% | -5.1%
CCN(CC)c1ccc(/C=N/NC(=O)c2c[nH]c3ccccc23)cc1 | 10.7µM* | -17.1% | 8.1% | 1.0% | 1.4% | 6.1%
Cc1nc2ccccn2c1-c1csc(Nc2cccc(O)c2)n1 | -7.0% | x | u | 2.1% | -1.0% | 0.9%
CN(C)c1ccc2c(c1)OC(N)=C(C#N)C2c1cccc(F)c1 (stereo not given) | -7.7% | -23.6% | -9.0% | u | -26.5% | -7.3%
COc1ccc(/C=N/Nc2ncnc3c2[nH]c2ccc(C)cc23)c(OC)c1OC | u | x | -16.7% | u | 4.5% | 17.1%
Cc1ccc(NC(=O)c2cc(N3C(=O)C=CC3=O)ccc2Cl)cc1C | u | 0.3% | u | -1.8% | -0.4% | -3.8%
CCOc1ccc(/C=C2\SC(=S)N(C(C(=O)O)c3ccccc3)C2=O)cc1OC (stereo not given) | 19µM* | x | 0.0% | 1.9% | -11.2% | -0.8%
COc1cc(/C=C/C2=NC(=O)C(C)(C)O2)ccc1O | 4.4% | 4.6% | 25.9µM* | -3.3% | 4.2% | 12.1%
Cc1ccc(S(=O)(=O)Nc2ccc(O)c3ncccc23)cc1 | 5.1% | -108.0% | 3.26µM* | 5.0% | -16.7% | -33.8%
COc1ccccc1NC(=O)c1nnn(-c2ccc(F)cc2)c1C | -0.5% | 2.7% | x | x | x | x
N#C/C(=C(/O)c1ccco1)c1nc2ccccc2s1 | 8.49µM* | 24.8% | u | 13.5% | 3.16µM* | 2.24µM*
Cc1nc(-c2ccc(Cl)cc2)sc1CCNC(=O)C(=O)Nc1ccc2c(c1)OCCO2 | -2.6% | x | x | x | x | x
Cc1ccc(S(=O)(=O)Nc2cccc3ncccc23)cc1 | 4.8% | x | -4.8% | -3.4% | 1.9% | 1.9%
Nc1c(C(=O)NCCc2ccccc2)nnn1CC(=O)Nc1ccc(Cl)cc1 | 0.3% | x | x | x | x | x
O=C(CSc1nccn1Cc1ccco1)Nc1ccc(F)cc1 | -13.0% | x | -3.6% | u | 3.0% | -3.1%
SMILES | FLuc counter | SMN2 splice enh | ELG1 DNA repair | ELG1 genotox | Rab9 prom act | NPC1 promoter act
O=C(CC(c1cccs1)S(=O)(=O)c1ccccc1)c1ccc(F)cc1 (stereo not given) | 3.38µM* | -12.0% | u | 6.7% | -3.6% | 2.4%
Cc1nc(Nc2ccc3c(c2)OCCO3)c2oc3ccccc3c2n1 | u | -39.8% | -4.0% | -3.3% | 3.1% | 13.7%
Cc1cccc(C(=O)NCC2CCCO2)c1 (stereo not given) | 3.3% | 14.1% | u | 0.0% | 1.5% | -0.2%
CCOc1ccc(/C=C2/SC(=O)NC2=S)cc1 | 16.9µM* | u | u | 6.7% | u | 25.4%
CCN(CC)c1ccc(C=C(c2nnnn2-c2ccc(C)cc2)c2nnnn2-c2ccc(C)cc2)cc1 | 2.0% | u | -2.2% | -0.9% | -1.0% | -5.1%
CN1CCc2c(sc(NC(=O)c3ccc4ccccc4c3)c2C(N)=O)C1 | 2.69µM* | x | u | 10.3µM* | u | u
CC(C)Oc1ccc(C(=O)OC(C)C(=O)Nc2nc(-c3cccc([N+](=O)[O-])c3)cs2)cc1 (stereo not given) | 1.7% | -13.3% | 16.4µM* | -4.0% | -5.9% | -2.3%
c1ccc(Oc2cc(-n3cccn3)ncn2)cc1 | 12µM* | 22.4µM* | u | 8.2µM* | 3.16µM* | u
Cc1cc(C)c(C(=O)COC(=O)c2ccc([N+](=O)[O-])o2)cc1C | -0.9% | -45.2% | -4.9% | -2.6% | -4.8% | -3.9%
COC(=O)C(Cc1ccc(O)cc1)NC(=O)c1ccc2c(c1)OCCO2 (stereo not given) | 1.35µM* | x | u | u | 6.1% | 8.3%
CN1CCN(c2ccc(-c3cc(O)c4ncccc4c3)cc2)CC1 | 6.01µM* | x | x | x | u | 11.8%
COc1cccc(/C=N/NC(=O)CCCC(=O)Nc2ccc(Br)cc2)c1 | -19.4% | 11.8% | 4.1% | -2.2% | -0.2% | -1.4%
COc1ccc(NC(=O)c2cc(NC(=O)C3CCCCC3C(=O)O)ccc2N2CCOCC2)cc1 (stereo not given) | 1.0% | x | 16.6% | 1.7% | -4.5% | -5.6%
N#Cc1ccc(S(=O)(=O)N2CCN(Cc3cccs3)CC2)cc1 | 2.0% | x | 12.2% | 1.2% | 2.3% | 0.8%
COc1ccc(C/C(C)=N/NC(=S)Nc2ccccc2F)cc1 | 15.1µM* | -55.6% | u | 8.2µM* | 2.51µM* | 3.16µM*
Cc1cc(N2CCN(c3ccccc3Cl)CC2)n2cc(-c3ccccc3)nc2n1 | u | -6.5% | u | -21.1% | -8.1% | 1.1%
O=C(O)c1cccc(NC(=O)c2ccc3c(c2)C(=O)N(c2ccccc2)C3=O)c1 | 0.269µM* | x | u | 4.1% | -2.4% | 2.3%
CC(C)CCn1c(O)c(N=Nc2ccccn2)c2ccccc21 | -19.1% | -8.6%[1.84 µM] | u | 0.6% | 1.1% | -3.5%
COc1ccc(NC(=O)c2ccc(NC(=O)c3cccs3)cc2)cc1 | -3.1% | x | u | 20.6µM* | -0.8% | -1.3%
CC(C)N=C1NN=C(c2cccs2)CS1 | 23.9µM* | 11.2µM* | u | u | 0.794µM* | 3.16µM*
Cc1ccc(-c2nc3ccc(Cl)cc3n2OC(C)C(=O)O)cc1 (stereo not given) | 10.7µM* | u | u | u | 0.1% | -0.1%
COc1ccc(/C=C2\N=C3CCCCCN3C2=O)cc1 | 15.1µM* | u | u | u | -2.3% | -1.1%
COCCCNC(=O)CSc1nc(-c2ccc(OC)cc2)[nH]c1-c1ccc(OC)cc1 | -5.0% | 13.5% | x | x | x | x

Screens deposited in PubChem BioAssay by National Center for Advancing Translational Sciences (NCATS).
